A selection: hits, their analogues and other compounds. The true share with any hit is near 2.6%.
APOBEC3A inh – inhibitors of human APOBEC3A DNA deaminase. inhibition, % at 20 µM. recombinant A3A, FAM/TAMRA ssDNA deamination fluorescence. AID 493011. P31941. 330,000 tested, 0.41% active;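 active means at least 40% inhibition at 20 µM here, with at most 30% in a related deaminase screen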
Target sequence (P31941 whole entry, looked up): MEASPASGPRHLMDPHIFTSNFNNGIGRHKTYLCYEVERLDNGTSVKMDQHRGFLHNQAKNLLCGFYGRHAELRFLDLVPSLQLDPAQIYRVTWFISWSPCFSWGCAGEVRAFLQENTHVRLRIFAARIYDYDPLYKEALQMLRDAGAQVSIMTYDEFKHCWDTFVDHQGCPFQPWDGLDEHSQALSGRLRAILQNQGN
PABP FP inh – blocks human PABP binding to poly(A) RNA; calls only at 35 µM; P11940; fluorescence polarization; 290,000 tested, 1% active;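 further: calls also rest on retests at 20 µM and on dose response follow-up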
MLLE-PAM2 inh – blocks PAM2 peptide binding to the PABP1 MLLE domain. P11940. GST-MLLE / FITC-PAM2 fluorescence polarization. inhibition, % at 20 µM. 360,000 tested, 0.36% active; in the data active means inhibition above about 35%, passing the limit was not always enough
eIF4H inh – inhibitors of RNA binding by human eIF4H. eIF4H fluorescence polarization binding assay. 290,000 tested, 0.94% active. AID 2012. inhibition, % at 35 µM. Q15056;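 further: calls also rest on retests at 20 µM and on dose response follow-up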
PHOSPHO1 inh – inhibitors of human PHOSPHO1 phosphatase. 290,000 tested, 1.1% active. recombinant PHOSPHO1, absorbance phosphatase assay. inhibition, % at 13.3 µM. AID 1565; in the data active means inhibition above about 60%
APOBEC3G inh – inhibitors of human APOBEC3G DNA deaminase | inhibition, % at 20 µM | Q9HC16 | AID 493012 | 330,000 tested, 0.28% active | recombinant A3G, ssDNA deamination FAM/TAMRA fluorescence;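 active means inhibition of at least 40% at 20 µM, with no more than 30% in the related APOBEC3A deaminase screen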
Target sequence (Q9HC16 whole entry, looked up): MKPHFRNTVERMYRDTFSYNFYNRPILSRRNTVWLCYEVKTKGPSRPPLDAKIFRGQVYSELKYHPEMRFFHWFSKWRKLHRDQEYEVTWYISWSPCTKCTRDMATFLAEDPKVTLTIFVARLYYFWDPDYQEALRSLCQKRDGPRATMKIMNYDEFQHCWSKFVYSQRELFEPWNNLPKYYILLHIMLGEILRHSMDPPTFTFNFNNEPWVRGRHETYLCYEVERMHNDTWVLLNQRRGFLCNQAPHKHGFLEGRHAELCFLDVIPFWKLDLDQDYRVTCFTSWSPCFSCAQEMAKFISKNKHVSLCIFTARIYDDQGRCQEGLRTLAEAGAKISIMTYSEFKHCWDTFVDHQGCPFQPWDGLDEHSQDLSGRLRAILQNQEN
A number is an active result; i = inactive; ? = inconclusive; nt = no result given; + = active, no number. Unless noted, how the calls were made is not given here.

SMILES	APOBEC3A inh	PABP FP inh	MLLE-PAM2 inh	eIF4H inh	PHOSPHO1 inh	APOBEC3G inh
CCOc1ccc2nc(N3C(=O)C(O)=C(C(=O)c4ccco4)C3c3ccco3)sc2c1 (stereo unspecified)	i	nt	i	nt	nt	i
Cc1ccc(C)c2[nH]c(=O)c(CCNC(=O)c3ccc(S(=O)(=O)N4CCOCC4)cc3)cc12	i	i	i	i	i	i
COc1cccc(C(c2sc3nc(C)nn3c2O)N2CCc3ccccc3C2)c1 (stereo unspecified)	i	i	i	i	74	i
CCn1c(SCc2nc3ccccc3[nH]2)nnc1-c1ccc(OC)cc1	i	i	i	i	78	i
CCn1c(-c2c[nH]c3ccccc23)n[nH]c1=S	i	i	i	i	78.9	i
O=C(O)c1cccc(-n2cccc2/C=C\[N+](=O)[O-])c1	i	+	i	i	i	i
NNc1nc2sc3c(c2c(=O)n1Cc1ccccc1)CCC3	i	+	i	64.3	i	i
CC(=O)c1c(N2CCOCC2)nc(=S)n(-c2ccccc2)c1C	i	i	45	i	i	i
NC(=O)c1c(NC(=O)C2CCCO2)sc2c1CCCCC2 (stereo unspecified)	i	i	41	i	i	i
CSc1nc2sc3c(c2c(=O)n1C)CCC3	i	i	i	i	nt	i
C=CCn1c(SCC(=O)c2cc(C)n(C(C)COC)c2C)nc2sc(C)c(C)c2c1=O (stereo unspecified)	i	i	39.8	i	i	i
C[C@@H]1CCCCO[C@@H](CN(C)C(=O)c2ccccc2)[C@@H](C)CN([C@H](C)CO)C(=O)c2cc(N(C)C)ccc2O1	nt	nt	i	nt	nt	nt
Cc1cc(C)nc(SC(C)CNS(=O)(=O)c2ccccc2)n1 (stereo unspecified)	i	i	i	i	i	i
Fc1ccc(-c2nc3c(Cl)cc(C(F)(F)F)cn3c2Cl)cc1	i	i	43	?	i	i
COc1ccc(CN(CC2CCCO2)S(=O)(=O)c2ccc(C(=O)O)cc2)cc1OC (stereo unspecified)	i	i	i	i	97	i
O=C(CCNC(=O)C1CCN(S(=O)(=O)c2ccc(F)cc2)CC1)NCCc1ccc(Cl)cc1	i	i	i	i	64	i
CCOc1ccc(NC(=O)CSc2nnnn2C2CC2)cc1S(=O)(=O)N1CCCC1	i	nt	i	nt	nt	i
CCOc1ccccc1NC(=O)CN1C(=O)C(=O)N(Cc2ccco2)C1=O	i	i	i	i	i	i
CSCCC(NC(N)=O)C(=O)Nc1cccc(C#N)c1 (stereo unspecified)	i	i	i	53	i	i
COc1cc(C(=O)NC2=NCCS2)ccc1OCc1c(C)noc1C	i	i	42	i	i	i
CCOC(=O)c1c(NC(=S)NC)sc2c1CC(C)(C)SC2	i	i	i	52	i	i
Cc1ccc(/C(C#N)=C\c2ccc(N3CCOCC3)o2)cc1	i	i	i	i	62.4	i
CCn1c(C)c(C(C)=O)c(N2CCN(c3ccccn3)CC2)nc1=S	i	+	i	66	i	i
CN(C)CCCN(C(=O)c1cc2cc([N+](=O)[O-])ccc2s1)c1nc2cc3c(cc2s1)OCCO3	i	nt	i	nt	nt	i
CCCN1C(=O)/C(=c2\s/c(=C3\C=Cc4ccccc4N3CC)c(=O)n2-c2ccccc2)SC1=S	i	i	nt	i	i	i
SMILES	APOBEC3A inh	PABP FP inh	MLLE-PAM2 inh	eIF4H inh	PHOSPHO1 inh	APOBEC3G inh
O=C(NC1CCCC1)C(c1ccccn1)N(C(=O)c1csnn1)c1ccccc1F (stereo unspecified)	i	i	i	i	i	i
Cc1ccc(NC(=O)Cn2c(=S)[nH]c3ccccc32)cc1	i	i	i	i	62.2	i
Cc1cc(C)c(S(=O)(=O)c2ccccc2)c(=O)[nH]1	i	i	i	i	nt	i
Cc1nn(CC(=O)NCc2ccc(C(=O)O)cc2)c(C)c1[N+](=O)[O-]	i	i	i	i	i	i
Cc1ccccc1C(=O)N1CCC(C(=O)Nc2ccc(C)c(S(=O)(=O)N3CCCCC3)c2)CC1	i	nt	i	nt	nt	i
O=C(Nc1ccc(O)cc1)c1ccc2c(c1)C(=O)N(Cc1ccco1)C2=O	i	i	i	i	i	i
CC1CCCN(C(=O)CN2CCC(c3nc4ccc(Cl)cc4[nH]3)CC2)C1 (stereo unspecified)	i	+	i	91.0	i	i
COc1cccc2sc3ccc(NCc4ccc5c(c4)OCO5)cc3c(=O)c12	i	i	i	52.5	i	i
CCOc1cc(C)ccc1OCc1nnc(SCC(=O)c2cccc([N+](=O)[O-])c2)n1CC	i	i	i	i	87.7	i
CCOc1ccc(-n2c(SC(C)C)nc3c(c2=O)SCC3)cc1	i	+	i	i	i	i
O=C(c1ccc2snnc2c1)N1CCCCC1	i	i	i	i	i	i
O=C(NCc1cccnc1)/C(=C/c1ccco1)NC(=O)c1ccccc1	i	i	i	i	i	i
Clc1ccccc1-c1nnc2sc(-c3ccc(Br)o3)nn12	i	i	i	i	80	i
Cc1nnc(SCC(=O)Nc2sccc2C#N)n1Cc1ccccc1	i	+	i	28.8	i	i
Cn1cc(/C=C(\NC(=O)c2ccccc2)C(=O)NCCN2CCOCC2)c2ccccc21	i	i	i	i	i	i
CC(O)c1nc2ccccc2n1C(C)c1ccccc1 (stereo unspecified)	i	i	i	i	i	i
OC1C(O)C(O)C(O)C(O)C1O (stereo unspecified)	i	nt	i	nt	nt	i
COc1ccc(C2c3sc(=O)[nH]c3SC3C4CCC(C4)C23)cc1OC (stereo unspecified)	i	i	i	i	i	i
CCCCC(=O)Nc1cc(C(=O)NCCc2ccccc2)ccc1Cl	i	i	i	i	i	i
C[n+]1cccc2ccc3c(c21)OC(N)=C(C#N)C3c1ccccc1 (stereo unspecified)	i	i	i	i	i	i
CNC(=O)CCN(Cc1ccco1)S(=O)(=O)c1ccc(OC)c(OC)c1	i	i	i	i	i	i
CC1CCCN(CCCNC(=O)c2ccc(N3CCCC3=O)cc2)C1 (stereo unspecified)	i	nt	i	nt	i	i
Oc1ccc(N=Nc2ccccc2-c2nn[nH]n2)c(O)c1	i	i	i	i	i	i
Cc1cc(C)n2nc(SCC(=O)NC(=O)c3ccc(OC(F)F)cc3)nc2n1	i	nt	i	nt	nt	i
Cc1cccc(C)c1NC(=O)CSc1ncnc2nc[nH]c12	i	i	i	i	i	i
SMILES	APOBEC3A inh	PABP FP inh	MLLE-PAM2 inh	eIF4H inh	PHOSPHO1 inh	APOBEC3G inh
Cc1no[n+]([O-])c1COc1ccc(/C=C2\NC(=S)NC2=O)cc1	i	+	nt	56.2	i	i
FC(F)(F)c1cc(Oc2ccccc2)nc(-c2ccccn2)n1	i	i	i	i	i	i
CCCn1cnc2c(N)c(C)c(C)cc21	i	i	i	i	73	i
C[N+]1(CCOc2ccc([N+](=O)[O-])cc2)CCOCC1	i	i	i	i	96.8	i
Cc1ccc(NC(=S)NC(=O)c2cncc(Br)c2)c(C)c1	i	nt	i	nt	nt	i
COc1ccccc1NC(=S)NNC(=O)c1cc(C)nn1C	i	i	i	i	67	i
COc1ccc(CNC(=O)c2cccc(S(=O)(=O)N3CCCCC3)c2)cc1OC	i	nt	i	nt	nt	i

Screening data (PubChem BioAssay)
